Assay outcomes deposited in PubChem BioAssay by several laboratories.
Shown are actives, neighbours in structure and some others; about 2.3% of the full set was active somewhere.
Cardio protect – cardioprotection against H2O2-induced cell death, primary screen, uHTS, H9c2 cells, ATPLite luminescence; protection from H2O2 cell death, % at 20 µM; H9c2 cardiomyocytes, H2O2 injury protection, 2 h; hit rate 0.63% among 360,000;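 active = compounds giving at least 50% protection of heart cells from peroxide-induced death in the single-dose screen, raw or plate-pattern-corrected value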;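 note: 0% = DMSO wells with peroxide and 100% = DMSO wells without peroxide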
beta cell repl – inducers of MIN6 beta-cell proliferation, primary screen, ATP luminescence, uHTS; MIN6 cells proliferation, ATPlite luminescence, 48 h; cells starved in 0.2% serum; 100% = growth in 10% serum; proliferation, % at 10 µM; hit rate 0.29% among 330,000; AID 2380, 2010;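 active = compounds whose signal lies at least 3.5 SD above the mean of all wells on their plate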;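 note: 0% = DMSO-treated cells in low-serum medium and 100% = 10% serum control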
aDG glyco act – activators of alpha-DG glycosylation, primary screen, uHTS, Pro5-aDG cells, AlphaScreen | alpha-DG glycosylation AlphaScreen (IIH6); 0% Pro5, 100% B10-LARGE cell signal | activation, % at 10 µM | hit rate 0.22% among 360,000 | AID 624168, 2012;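 active = activation of at least 8% versus controls, or a plate z-score of at least 8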;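 note: Pro5 are CHO cells carrying HIG-tagged alpha-DG that lacks glycosylation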
TAG inh – inhibitors of triacylglycerol accumulation, primary screen, cell-based, uHTS, fluorescence, H9c2; hit rate 0.66% among 230,000; H9c2 cells, Nile Red lipid (TAG) fluorescence; cells loaded with 200 µM oleic acid; AID 651582, 2012; inhibition, % at 12.5 µM;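 active = pattern-corrected inhibition of lipid staining of at least 50% with the nuclear-stain viability signal not falling by more than 50%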;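 note: 0% = DMSO wells and 100% = triacsin C control wells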
FAS-TE inh – FAS thioesterase domain inhibitors, primary screen, biochemical, fluorescence intensity, uHTS; Fatty acid synthase (Homo sapiens), P49327; recombinant FAS-TE, OMFH fluorogenic substrate, fluorescence endpoint; inhibition, % at 15 µM; hit rate 0.67% among 360,000; AID 602261, 2012;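 active = compounds whose normalised, plate-corrected inhibition of enzyme fluorescence in the single-dose primary screen is 50% or more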;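 note: 0% = DMSO with enzyme and 100% = substrate without enzyme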
Calpain2 inh – inhibitors of pig calpain II, primary screen, biochemical, fluorogenic peptide substrate, 1536-well. hit rate 0.37% among 220,000. inhibition, % at 16 µM. purified calpain II, 30 min;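 active = inhibition above about 50%, limit read from the data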
Active calls of the source: *; x = no result given.

SMILES	Cardio protect	beta cell repl	aDG glyco act	TAG inh	FAS-TE inh	Calpain2 inh
COCCNc1nc(NCCOC)c2sc(-c3ccccc3)cc2n1	0	x	1	13	2	x
Cc1ccn(CC(=O)N/N=C/c2cc([N+](=O)[O-])ccc2O)n1	67*	0	1	x	20	9
CC(C)c1cn(CC[C@@H]2CC[C@H](NS(=O)(=O)c3ccc(F)cc3)[C@@H](CO)O2)nn1	x	x	0	x	x	x
Cc1cc(/C=C(\C#N)C(=O)Nc2ccccc2)c(C)n1-c1cccnc1	-5	-3	0	6	6	1
COc1ccccc1Oc1ccc(S(=O)(=O)N2CCOCC2)cc1S(=O)(=O)N1CCOCC1	-28	-3	0	x	4	-12
CCS(=O)(=O)c1ccc(S(=O)(=O)CC)s1	2	-2	0	29	-8	52*
COc1ccc(-c2nc3c(Cl)cc(C(F)(F)F)cn3c2Cc2cccc(F)c2)cc1OC	0	x	0	x	19	x
CCOC(=O)C1CN(S(=O)(=O)c2ccc(Cl)cc2)c2cc(S(=O)(=O)CC)ccc2O1 (centres undefined)	10	-2	-1	x	12	2
COc1ccc(-c2cc(=O)c3c(O)cc(O)cc3o2)cc1	-11	-4	0	-18	8	x
Cc1cc(O)c(/C=N/Nc2ccc(Cl)cc2)c(=O)o1	-21	3	6.5*	2	-9	-4
CCOc1cc(/C=C(\C#N)C(=O)Nc2ccccc2[N+](=O)[O-])ccc1OCc1cccc2ccccc12	x	x	x	x	x	-79
Cc1ccc(Nc2nc(N)nc(CCl)n2)cc1	-5	-5	1	15	-6	6
CC(C)Cn1c(N)c(C(=O)COC(=O)c2cccc(Cl)c2)c(=O)n(C)c1=O	-7	1	4	-8	21	77*
CC(C)C[C@@H]1CC2=C(C(=O)OC(C)(C)O2)[C@H](CCc2ccccc2)O1	x	x	0	x	17	x
Cc1ccccc1N1CCN(C2CCCN(C(=O)CCN3CCCO3)C2)CC1 (centres undefined)	1	2	0	3	-6	x
CCOc1ccc(-n2cc(C(=O)Nc3cccc(C)n3)c3cc(OC)c(OC)cc3c2=O)cc1	35	-1	-1	25	10	x
CC(=O)N(C1=C(N)C(=O)c2ccccc2C1=O)c1ccccc1	-9	-3	4.1*	x	-4	x
CCC1CN(S(=O)(=O)c2ccc3c(c2)NC(=O)CC(=O)N3)c2cc(Cl)ccc2O1 (centres undefined)	66*	-5	0	x	-27	x
O=[N+]([O-])c1cc(/C=N/n2cnnc2)ccc1N1CCCC1	2	-2	0	x	-3	62*
CCC(Oc1ccccc1)C(=O)Nc1ccccc1C(=O)N1CCN(C)CC1 (centres undefined)	7	0	0	4	-3	x
CCCNc1c(NS(=O)(=O)c2ccc(C)c(C)c2)c(=O)oc2ccccc12	2	0	0	x	0	x
Fc1ccccc1NC(=S)NN(Cc1ccccc1)c1ccccc1	-1	-5	0	x	15	-29
Cc1ccccc1C(=O)Oc1ccc(Sc2ccc(O)cc2)cc1	x	-4	x	x	x	113*
Cc1cc(O)c(/C=N/Nc2cccc(Cl)c2)c(=O)o1	16	-1	0	1	-5	16
O=C(CN1CC(=O)Oc2ccccc21)OCC(=O)c1ccc(Br)cc1	57*	-3	1	-29	0	x
SMILES	Cardio protect	beta cell repl	aDG glyco act	TAG inh	FAS-TE inh	Calpain2 inh
O=C(c1ccccc1F)N1CCCC(N2CCN(Cc3ccc4c(c3)OCO4)CC2)C1 (centres undefined)	-3	x	0	14	-2	x
COc1ccc(NC2=NC(=S)N(c3cccc(C)c3)C23CCCCC3)cc1	-20	-1	0	-7	-5	18
COc1ccc2[nH]c3c(c2c1)CCNC3c1ccc([N+](=O)[O-])o1 (centres undefined)	60*	-5	0	x	-52	x
CNC(=O)c1[nH]cnc1C(=O)NCC(=O)OCc1ccccc1	18	-1	0	-18	1	x
CN(C)S(=O)(=O)c1ccc(N2CCCC2)c(C(=O)Nc2ccc(F)cc2F)c1	-7	1	0	-4	4	x
Cc1cc(C)c(OCC(=O)Nc2nc(-c3ccccn3)cs2)c(C)c1	63*	-7	1	2	16	-122
COCCN1C(=O)CCC1(C)c1nnnn1-c1c(C)cccc1C (centres undefined)	x	x	0	x	-8	x
COc1ccc(C=C2SC(=S)NC2=O)cc1	-10	x	0	-21	9	x
COc1ccc(C2CC(c3ccccc3)=NN2S(=O)(=O)c2ccccc2)c(OC)c1 (centres undefined)	-11	-1	0	x	34	13
N#CC1=C(N)Oc2cc3ccccc3cc2C1c1cccnc1 (centres undefined)	-2	1	0	14	2	-10
CC(=O)Nc1cccc(NC(=O)CSc2ccc(-c3ccccn3)nn2)c1	67*	0	0	-4	-5	-12
CN=C1SC(CC(=O)Nc2c(C)cccc2C)C(=O)N1/N=C/c1cccs1 (centres undefined)	-4	0	0	x	-4	-16
O=[N+]([O-])c1ccc(NCCCNS(=O)(=O)c2ccc(Cl)cc2)c(Cl)c1	-22	-5	0	x	17	71*
CC(=O)c1ccc(OCc2cc(C(=O)NC3CCCCC3)no2)cc1	5	3	0	-9	-11	x
Cc1nnc(C)n1/N=C/c1cc(Br)cc(Br)c1O	78*	-3	0	0	-9	-93
COc1ccc(NC(=O)c2cc(-c3ccc(OC)c(OC)c3)nc3ccccc23)c(OC)c1	66*	0	0	x	10	x
CC(C)(C)c1cc(C(=O)N/N=C/c2ccccc2O)n(-c2ccccc2)n1	51*	0	1	x	14	-17
COc1ccc(OC)c(NC(=O)COC(=O)c2c3c(nc4ccccc24)CCCC3)c1	56*	-5	-1	x	23	4
COCCOc1ccc(C(F)(F)F)cc1NC(=O)COC(=O)c1ccc(N2CCCC2=O)cc1	-4	-4	0	4	1	x
Cc1cc(NC(=O)c2ccc3c(c2)C(=O)N(CCC(C)C)C3=O)no1	0	-2	0	10	-10	53*
Cc1ccc(NC(=O)Cn2c(=O)n(CCCCC(=O)NCc3ccco3)c(=O)c3ccccc32)cc1	8	-3	0	1	4	37
